Assay outcomes: PubChem, National Center for Advancing Translational Sciences (NCATS)
This is a sample that favours compounds with a hit; in the whole collection about 4% have one here.
TRHR PAM: qHTS for Small Molecule Agonists and Allosteric Enhancers of Human TRH Receptor: Primary Screen for Enhancers. Thyrotropin-releasing hormone receptor (Homo sapiens), P34981. TRHR cells, fluo-8 calcium fluorescence, EC20 TRH enhancement. enhancement, % at 2 µM. 360,000 compounds, 0.66% hits; in the data active = enhancement above about 30%; also: 0% is about no effect
Target sequence (P34981 whole entry, looked up): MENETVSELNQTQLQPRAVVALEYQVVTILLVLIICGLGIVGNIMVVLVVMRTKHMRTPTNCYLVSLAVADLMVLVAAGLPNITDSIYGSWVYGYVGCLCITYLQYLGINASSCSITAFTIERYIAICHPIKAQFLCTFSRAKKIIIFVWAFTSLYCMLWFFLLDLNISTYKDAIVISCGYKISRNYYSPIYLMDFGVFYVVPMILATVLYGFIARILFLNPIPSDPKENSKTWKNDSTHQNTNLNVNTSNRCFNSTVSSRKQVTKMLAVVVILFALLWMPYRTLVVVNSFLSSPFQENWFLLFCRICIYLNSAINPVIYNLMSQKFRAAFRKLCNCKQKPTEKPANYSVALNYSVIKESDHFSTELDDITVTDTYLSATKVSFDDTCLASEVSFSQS
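Enhancer read-out: after compound pinning and an initial kinetic agonist-mode read, an EC20 of TRH (10 nM final) was injected and fluo-8 calcium signal (Ex 480/Em 530) followed at 1 s/cycle for 100 cycles in TRHR-expressing cells.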
Glioma ERSR ind: qHTS for Inducers of the Endoplasmic Reticulum Stress Response (ERSR) in Human Glioma: qHTS; U87-MG GRP78 promoter luciferase reporter, 16 h; Potency, µM, without a hit: at the top dose activation, actives largely listed as activators; 420,000 compounds, 0.02% hits; AID 602332, 2012; active = well fitted activation curve with a large enough effect; also: potency is read from the fitted curve at half-maximal effect; series mostly up to about 76 µM; % of control where 0% means no effect; nearly all actives have a fitted effect of over 35% in size
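ERSR induction read as luciferase luminescence (Bright-Glo, 10 min at room temperature) in stably transfected human U87-MG glioma cells exposed to compounds for 16 h, using GRP78 as sensor.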
TRHR agonist: qHTS for Small Molecule Agonists and Allosteric Enhancers of Human TRH Receptor: Primary Screen for Agonists | Thyrotropin-releasing hormone receptor (Homo sapiens), P34981 | TRHR cells, calcium flux fluo-8, FDSS agonist mode | activation, % at 2 µM | 360,000 compounds, 0.18% hits; also: 0% is about no effect
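In this calcium-flux screen, cells bearing human TRHR are dye-loaded with fluo-8, baselined for 10 cycles, then exposed to library compounds; positive kinetic calcium responses during the agonist phase mark hits, with TRH as control.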
D1 potentiator: Potentiators of Human D1 Dopamine Receptor: qHTS | 360,000 compounds, 0.036% hits | D(1A) dopamine receptor (Homo sapiens), P21728 | potentiation, % at 10 µM | HEK293 TREx D1 cells, calcium flux, dopamine EC20 potentiation; in the data active = potentiation above about 30%; also: 0% is about no effect
D1 ag: Allosteric Agonists of the Human D1 Dopamine Receptor: qHTS | HEK293 T-REx D1 cells, calcium flux, agonist mode | activation, % at 2 µM | 360,000 compounds, 1% hits | AID 504660, 2011; also: 0% is about no effect
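Agonism was scored from calcium flux recorded over 180 s (1 read/s) after pintool compound addition, following a 10-cycle baseline. Cells were inducible force-coupled HEK293 TREx D1, plated overnight at 30 C and loaded with no-wash calcium dye.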
D1 antag: Antagonist of Human D 1 Dopamine Receptor: qHTS | D(1A) dopamine receptor (Homo sapiens), P21728 | HEK293 TREx D1 cells, calcium flux, dopamine EC80; active compounds read low | activity change, negative = inhibition, % at 10 µM | 360,000 compounds, 3.2% hits | AID 504652, 2011; in the data active = activity change below about -30%; also: % is scaled to controls: 0 for no effect and ±100 for the full control effect
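Cells carrying a force-coupled, tetracycline-inducible human D1 receptor report calcium flux. Each well gets a 10 s baseline, compound with 180 s monitoring, then an EC80 dopamine stimulus with a second 180 s kinetic read.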
Numbers without * were called inactive. Rule as the data show it, unless noted: active = activation above about 30%; inactive = the rest.

COc1ccc(N2CCN(C(=O)c3ccc4c(c3)[nH]c(=S)n3c5ccccc5nc43)CC2)cc1 was read as TRHR PAM -2.8, TRHR agonist 0.2, D1 potentiator -5.1, D1 ag 1.2 and D1 antag -32.5*.
Cc1noc(/C=C/N(C)C)c1S(=O)(=O)N1CCCC(C(=O)NCc2ccccc2Cl)C1 (configuration not stated) was read as TRHR PAM -1.9, Glioma ERSR ind -3.4%, TRHR agonist -0.1, D1 potentiator -4.5, D1 ag 2.1 and D1 antag -50.6*.
COc1cc(NC(=O)CN2c3cccc4cccc(c34)S2(=O)=O)cc(OC)c1OC was read as TRHR PAM -2.4, Glioma ERSR ind -3.8%, TRHR agonist -0.6, D1 potentiator -12.6, D1 ag 8.1 and D1 antag -25.6.
Screening Cc1cc(C(=O)N/N=C\c2cc(C(C)(C)C)ccc2O)n[nH]1 returned TRHR PAM 0.0, Glioma ERSR ind 0.3%, TRHR agonist -1.0, D1 potentiator 1.9, D1 ag 3.0 and D1 antag 3.1.
c1ccc(CN2CCC(Nc3ncnc4sccc34)CC2)cc1 was read as TRHR PAM -2.7, Glioma ERSR ind -0.8%, TRHR agonist 1.0, D1 potentiator -5.2, D1 ag 11.0 and D1 antag -25.6.
`COc1ccc(NC(=O)CSc2nnc(Cc3cccn3C)n2CCc2ccccc2)c(OC)c1` gave TRHR PAM 7.1, Glioma ERSR ind -1.1%, TRHR agonist -0.6, D1 potentiator 2.6, D1 ag -0.6 and D1 antag 1.2.
CC(C)Nc1nc(Oc2ccc(Cl)cc2Cl)cc(C(F)(F)F)n1 was read as TRHR PAM 3.7, Glioma ERSR ind -1.3%, TRHR agonist -1.0, D1 potentiator 2.0, D1 ag 9.8 and D1 antag 2.4.
O=C(CCCN1C(=O)/C(=C\c2ccccc2)SC1=S)N1CCOCC1 was read as Glioma ERSR ind -3.0%.
Screening CC1(C)CC(=O)C2=C(C1)Nc1ccccc1S2 returned TRHR PAM -3.1, Glioma ERSR ind -8.9%, TRHR agonist -0.2, D1 potentiator -4.5, D1 ag 2.3 and D1 antag -15.7.
Screening COC(=O)c1ccc(N)c(N=CC2=C(O)CC(C)(C)CC2=O)c1 returned TRHR PAM 2.8, Glioma ERSR ind 4.3%, TRHR agonist 2.6, D1 potentiator -3.9, D1 ag 10.5 and D1 antag 2.9.
Screening CCCCCn1c(CN2CCN(c3cccc(Cl)c3)CC2)nc2c1c(=O)n(C)c(=O)n2C returned TRHR PAM 4.5, Glioma ERSR ind -6.1%, TRHR agonist -0.5, D1 potentiator -1.5, D1 ag 2.5 and D1 antag 9.2.
`CN(C)CCNc1ncnc2c1cnn2-c1ccc(Cl)cc1` gave TRHR PAM -4.9, Glioma ERSR ind -7.4%, TRHR agonist 1.1, D1 ag 32.5* and D1 antag -0.2.
Cc1ccc(-n2c(=S)[nH]c3[nH]ncc3c2=O)cc1 was read as TRHR PAM -8.0, Glioma ERSR ind -2.2%, TRHR agonist 0.6, D1 potentiator -3.6, D1 ag 3.2 and D1 antag -30.6*.
`CCN(CC)c1ccc(/C=C2\SC(=O)N(C(C)C)C2=O)o1` gave TRHR PAM -3.0, Glioma ERSR ind -13.7%, TRHR agonist 13.2, D1 potentiator -4.9, D1 ag 51.4* and D1 antag -17.3.
For Clc1ccccc1OCCN1CCC(Cc2ccccc2)CC1 the results were TRHR PAM 1.9, Glioma ERSR ind -4.3%, TRHR agonist -0.2, D1 potentiator -13.4, D1 ag 29.8 and D1 antag -42.2*.
For C=CCNC(=O)c1onc(CSc2cccc3ccccc23)c1C(=O)O the results were TRHR PAM 32.5*, Glioma ERSR ind 3.4%, TRHR agonist -0.1, D1 potentiator -5.6, D1 ag 2.9 and D1 antag 22.6.
Cc1cccc(N2CCN(C(=O)CCC(=O)NNc3nc4ccccc4c4nc(C)nn34)CC2C)c1 (configuration not stated) was read as TRHR PAM -1.6, Glioma ERSR ind -0.4%, TRHR agonist 0.8, D1 potentiator -5.2, D1 ag 0.5 and D1 antag -8.6.
Screening COc1cc(C)ccc1OCCOCCOc1ccc([N+](=O)[O-])cc1 returned TRHR PAM -1.0, Glioma ERSR ind -3.2%, TRHR agonist 0.1, D1 potentiator -0.8, D1 ag 31.0* and D1 antag -0.9.
Screening Cc1ccc(-n2c(=S)[nH]c3nc4c(cc3c2=O)COC(C)(C)C4)cc1 returned TRHR PAM 5.9, Glioma ERSR ind -0.2%, TRHR agonist 0.1, D1 potentiator -10.4, D1 ag 1.2 and D1 antag -48.1*.
For COc1ccc(NS(=O)(=O)c2cc(N)ccc2N2CCCC2)cc1 the results were Glioma ERSR ind -3.9%.
Screening COc1ccc(S(=O)(=O)Nc2ccc(CC#N)cc2)cc1 returned TRHR PAM -3.1, Glioma ERSR ind -2.3%, TRHR agonist -0.2, D1 potentiator -2.3, D1 ag 5.6 and D1 antag -33.1*.
`Cc1cccc(C)c1OCC(=O)NC1CC1` gave TRHR PAM 14.5, Glioma ERSR ind -1.0%, TRHR agonist 2.2, D1 potentiator -4.3, D1 ag -1.7 and D1 antag -46.7*.
`COc1ccc(-c2oc3cc(O)c(OC)c(O)c3c(=O)c2OC)cc1` gave TRHR PAM 5.6, Glioma ERSR ind 4.1%, TRHR agonist -0.9, D1 potentiator -7.5, D1 ag -1.0 and D1 antag -30.2*.
For COc1ccc(-n2ncc(C(C)NS(=O)(=O)c3cccs3)c2C)cc1 (configuration not stated) the results were TRHR PAM 31.4*, Glioma ERSR ind 0.9%, TRHR agonist -1.0, D1 potentiator -2.1, D1 ag 2.6 and D1 antag 0.1.
COc1ccc(NC(=O)c2ccc(-c3nc(CSc4ccccc4)c(C)o3)cc2)c(OC)c1 was read as TRHR PAM 0.3, Glioma ERSR ind -1.5%, TRHR agonist 0.8, D1 potentiator -3.5, D1 ag 4.0 and D1 antag -9.7.
COc1ccc(S(N)(=O)=O)cc1C(=O)OCCCOC(=O)c1cc(S(N)(=O)=O)ccc1OC was read as TRHR PAM 5.1, Glioma ERSR ind -4.3%, TRHR agonist 0.4, D1 potentiator 7.1, D1 ag 2.6 and D1 antag 2.3.
`COc1cc(O)c(C(CCN2CCCC2)c2ccc(N(C)C)cc2)c(OC)c1` (configuration not stated) gave TRHR PAM -2.1, Glioma ERSR ind -6.0%, TRHR agonist 0.5, D1 potentiator -4.8, D1 ag 4.6 and D1 antag -2.0.
